Reference: the supplement of paper PMC6805474

Key:
[1] = tested on: Schistosoma mansoni schistosomula (LE); assay: XTT viability relative to DMSO control; higher = more viable (less active); details: 72 h; 10 µM
Description: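 XTT/PMS was then added for a further 24 h (72 h total) and A450 was read. % viability = (sample - heat-killed control)/(DMSO control - heat-killed control) x 100, from duplicate wells in two independent experiments.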

[2] = tested on: Schistosoma mansoni schistosomula (NMRI); assay: phenotypic severity score (0-4); higher = more antischistosomal effect, active = 2 or more; details: 10 µM
[3] = tested on: Schistosoma mansoni schistosomula (Liberian); assay: drug effect (1 - score/DMSO control score) (fraction); higher = more antischistosomal effect, active = 0.5 or more; extreme values may be limits of the assay; details: 10 µM
Method in brief: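 Liberian-strain Schistosoma mansoni schistosomula, mechanically transformed from cercariae and pre-incubated at least 12 h, were exposed in duplicate (50 per well, flat-bottom 96-well plates) to 10 µM compound in Medium 199 with 5% FCS at 37 °C, 5% CO2, with 0.1% DMSO control wells. Wells were scored visually (10×) at 24, 48 and 72 h on a quarter-point scale from 3 (normal) to 0 (dead). Drug effect was derived from the mean test-well score relative to the mean DMSO-control score. Negative values were set to zero, and plates were valid only if control wells averaged at least 2.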
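For phenotypic severity score (0-4) in this document: visual microscopic scoring of shape, motility and density changes versus 0.5% DMSO solvent controls, one point per descriptor, degeneracy or death scored 4, mean of duplicate wells.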

COc1cccn2c(C(=O)N3CCCCC3)c(C(F)(F)F)nc12
XTT viability [1]: 95.7%
phenotypic severity score ([2]; 24 h): 0 (inactive)
phenotypic severity score ([2]; 48 h): 0 (inactive)
phenotypic severity score ([2]; 72 h): 0 (inactive)
drug effect ([3]; 24 h): 0.182 (inactive)
drug effect ([3]; 48 h): 0.2 (inactive)
drug effect ([3]; 72 h): 0.127 (inactive)

NCC(c1cccs1)S(=O)(=O)c1ccccc1 (centres undefined)
XTT viability [1]: 45.2%
phenotypic severity score ([2]; 24 h): 1 (inactive)
phenotypic severity score ([2]; 48 h): 1 (inactive)
phenotypic severity score ([2]; 72 h): 2 (active)
drug effect ([3]; 24 h): 0.15 (inactive)
drug effect ([3]; 48 h): 0.05 (inactive)
drug effect ([3]; 72 h): 0.0556 (inactive)

CCNC(=O)C(C)Nc1nc(-c2cccnc2)nc2sc(C)c(C)c12 (centres undefined)
XTT viability [1]: 81.9%
phenotypic severity score ([2]; 24 h): 0 (inactive)
phenotypic severity score ([2]; 48 h): 0 (inactive)
phenotypic severity score ([2]; 72 h): 0 (inactive)
drug effect ([3]; 24 h): < 0 (inactive)
drug effect ([3]; 48 h): < 0 (inactive)
drug effect ([3]; 72 h): 0.111 (inactive)

NCCN(C(=O)c1ccc(Cl)cc1Cl)c1ccc(OCc2ccc(Cl)cc2)cc1
XTT viability [1]: 22.7%
phenotypic severity score ([2]; 24 h): 0 (inactive)
phenotypic severity score ([2]; 48 h): 0 (inactive)
phenotypic severity score ([2]; 72 h): 0 (inactive)
drug effect ([3]; 24 h): 0.4 (inactive)
drug effect ([3]; 48 h): 0.333 (inactive)
drug effect ([3]; 72 h): 0.312 (inactive)

COc1ccc(Cl)cc1NC(=O)CN(C)C(=O)c1cnn(-c2ccccc2)n1
XTT viability [1]: 78.4%
phenotypic severity score ([2]; 24 h): 0 (inactive)
phenotypic severity score ([2]; 48 h): 0 (inactive)
phenotypic severity score ([2]; 72 h): 0 (inactive)
drug effect ([3]; 24 h): 0.2 (inactive)
drug effect ([3]; 48 h): 0.351 (inactive)
drug effect ([3]; 72 h): 0.389 (inactive)

CCN(CC)S(=O)(=O)c1ccc(Cl)c(C(=O)Nc2ccc3nc(C)sc3c2)c1
XTT viability [1]: 87.9%
phenotypic severity score ([2]; 24 h): 1 (inactive)
phenotypic severity score ([2]; 48 h): 0 (inactive)
phenotypic severity score ([2]; 72 h): 0 (inactive)
drug effect ([3]; 24 h): 0.05 (inactive)
drug effect ([3]; 48 h): 0.027 (inactive)
drug effect ([3]; 72 h): 0.111 (inactive)

Clc1cccc(C(c2ccc(CN3CCNCC3)cc2)n2ccnc2)c1 (centres undefined)
XTT viability [1]: 76.1%
phenotypic severity score ([2]; 24 h): 1 (inactive)
phenotypic severity score ([2]; 48 h): 1 (inactive)
phenotypic severity score ([2]; 72 h): 4 (active)
drug effect ([3]; 24 h): 0.405 (inactive)
drug effect ([3]; 48 h): 0.667 (active)
drug effect ([3]; 72 h): 0.875 (active)

Cn1ncc2c(N3CCOCC3)nc(NCCc3c[nH]c4ccccc34)nc21
XTT viability [1]: 71.8%
phenotypic severity score ([2]; 24 h): 4 (active)
phenotypic severity score ([2]; 48 h): 4 (active)
phenotypic severity score ([2]; 72 h): 4 (active)
drug effect ([3]; 24 h): 0.45 (inactive)
drug effect ([3]; 48 h): 0.676 (active)
drug effect ([3]; 72 h): 0.944 (active)

Cc1ccc2nc(C)c(-c3ccn(Cc4ccccc4)n3)n2c1
XTT viability [1]: 95.7%
phenotypic severity score ([2]; 24 h): 3 (active)
phenotypic severity score ([2]; 48 h): 4 (active)
phenotypic severity score ([2]; 72 h): 4 (active)
drug effect ([3]; 24 h): < 0 (inactive)
drug effect ([3]; 48 h): < 0 (inactive)
drug effect ([3]; 72 h): 0.111 (inactive)

CCOC(=O)c1noc(N)c1-c1ccccc1
XTT viability [1]: 94.1%
phenotypic severity score ([2]; 24 h): 0 (inactive)
phenotypic severity score ([2]; 48 h): 0 (inactive)
phenotypic severity score ([2]; 72 h): 0 (inactive)
drug effect ([3]; 24 h): 0.05 (inactive)
drug effect ([3]; 48 h): 0.0811 (inactive)
drug effect ([3]; 72 h): 0.0909 (inactive)

C[C@H](C(N)=O)N1CCCC[C@H]1c1ccc(OCc2cccc(F)c2)cc1
XTT viability [1]: 118%
phenotypic severity score ([2]; 24 h): 0 (inactive)
phenotypic severity score ([2]; 48 h): 0 (inactive)
phenotypic severity score ([2]; 72 h): 0 (inactive)
drug effect ([3]; 24 h): 0.05 (inactive)
drug effect ([3]; 48 h): 0.0811 (inactive)
drug effect ([3]; 72 h): 0.212 (inactive)

CN(C)c1cc(NC(=O)Nc2ccccc2)c2ccccc2n1
XTT viability [1]: -13.7%
phenotypic severity score ([2]; 24 h): 1 (inactive)
phenotypic severity score ([2]; 48 h): 0 (inactive)
phenotypic severity score ([2]; 72 h): 0 (inactive)
drug effect ([3]; 24 h): 0.182 (inactive)
drug effect ([3]; 48 h): 0.35 (inactive)
drug effect ([3]; 72 h): 0.455 (inactive)

Cc1ccc(S(=O)(=O)N2CCN(C(=O)c3cc(-c4ccccc4)[nH]n3)CC2)cc1
XTT viability [1]: 82.6%
phenotypic severity score ([2]; 24 h): 2 (active)
phenotypic severity score ([2]; 48 h): 2 (active)
phenotypic severity score ([2]; 72 h): 1 (inactive)
drug effect ([3]; 24 h): 0.455 (inactive)
drug effect ([3]; 48 h): 0.75 (active)
drug effect ([3]; 72 h): 0.836 (active)

O=C(NC1CC1)c1ccc(N2CCOc3ccc(Cl)cc32)s1
XTT viability [1]: 83.5%
phenotypic severity score ([2]; 24 h): 0 (inactive)
phenotypic severity score ([2]; 48 h): 0 (inactive)
phenotypic severity score ([2]; 72 h): 0 (inactive)
drug effect ([3]; 24 h): 0.35 (inactive)
drug effect ([3]; 48 h): 0.459 (inactive)
drug effect ([3]; 72 h): 0.5 (active)

COC(=O)c1cccc2oc(-c3cccc(OC)c3NC(=O)c3cc(-c4ccccc4)on3)nc12
XTT viability [1]: 88.1%
phenotypic severity score ([2]; 24 h): 0 (inactive)
phenotypic severity score ([2]; 48 h): 0 (inactive)
phenotypic severity score ([2]; 72 h): 0 (inactive)
drug effect ([3]; 24 h): 0.351 (inactive)
drug effect ([3]; 48 h): 0.333 (inactive)
drug effect ([3]; 72 h): 0.312 (inactive)

O=C(Nc1c(O)cccc1-c1nc2c(C(=O)O)cccc2o1)c1cc(-c2ccccc2)on1
XTT viability [1]: 80.2%
phenotypic severity score ([2]; 24 h): 0 (inactive)
phenotypic severity score ([2]; 48 h): 0 (inactive)
phenotypic severity score ([2]; 72 h): 0 (inactive)
drug effect ([3]; 24 h): 0.05 (inactive)
drug effect ([3]; 48 h): 0.027 (inactive)
drug effect ([3]; 72 h): 0.0303 (inactive)

CNc1cc(C)nc(C2CN(C(=O)c3n[nH]c4ccccc34)CCO2)c1 (centres undefined)
XTT viability [1]: 123%
phenotypic severity score ([2]; 24 h): 0 (inactive)
phenotypic severity score ([2]; 48 h): 0 (inactive)
phenotypic severity score ([2]; 72 h): 0 (inactive)
drug effect ([3]; 24 h): 0.158 (inactive)
drug effect ([3]; 48 h): 0.167 (inactive)
drug effect ([3]; 72 h): 0.125 (inactive)
